# Compound activity as filed in PubChem BioAssay.
# Most compounds without a hit are left out; they make up all but 6% or so of the library.
# D1 potentiator – Potentiators of Human D1 Dopamine Receptor: qHTS; hit rate 0.036% among 360,000; potentiation, % at 10 µM; HEK293 TREx D1 cells, calcium flux, dopamine EC20 potentiation; in the data active = potentiation above about 30%; also: 0% is about no effect
# Target sequence (P21728 whole entry, looked up): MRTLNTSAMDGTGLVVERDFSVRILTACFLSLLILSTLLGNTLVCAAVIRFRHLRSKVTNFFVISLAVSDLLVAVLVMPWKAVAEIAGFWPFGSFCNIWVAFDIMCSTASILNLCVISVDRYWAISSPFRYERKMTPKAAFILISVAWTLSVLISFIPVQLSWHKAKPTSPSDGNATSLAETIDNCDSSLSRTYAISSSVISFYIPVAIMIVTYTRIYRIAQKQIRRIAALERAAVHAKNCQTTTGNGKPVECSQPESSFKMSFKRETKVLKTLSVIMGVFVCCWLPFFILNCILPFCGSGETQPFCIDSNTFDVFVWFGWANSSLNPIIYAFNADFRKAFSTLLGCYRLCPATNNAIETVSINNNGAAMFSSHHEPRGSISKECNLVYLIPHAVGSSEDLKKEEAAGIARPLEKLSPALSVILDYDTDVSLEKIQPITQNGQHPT
# DRD3 agonist – qHTS of D3 Dopamine Receptor Agonist: qHTS; D(3) dopamine receptor (Homo sapiens), P35462; D3R DiscoveRx beta-arrestin cells, luminescence, 90 min; max activation, %; hit rate 0.58% among 410,000; AID 652048, 2013; in the data active = max activation above about 30%; also: 0% is about no effect
#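 Agonist-mode cell screen: cells plated at 1500/well and incubated overnight at 37 °C, then exposed to library compounds for 90 min at 37 °C. Detection reagent was added for 30–60 min at room temperature, and luminescence was read.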
# D1 antagonist – Antagonist of Human D 1 Dopamine Receptor: qHTS; HEK293 TREx D1 cells, calcium flux, dopamine EC80; active compounds read low; activity change, negative = inhibition, % at 10 µM; hit rate 3.2% among 360,000; AID 504652, 2011; in the data active = activity change below about -30%; also: % is scaled to controls: 0 for no effect and ±100 for the full control effect
#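 Antagonism measured as reduced calcium response to an EC80 dopamine addition following 180 s compound pre-read; cells were inducible HEK293 Trex D1 plated overnight at 30 C, read kinetically at 1 cycle/sec.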
# D3 antag – qHTS of D3 Dopamine Receptor Antagonist: qHTS. max response, negative = inhibition, %. D3R cells, DiscoveRx beta-arrestin luminescence, antagonist mode; active compounds read low. hit rate 2.5% among 360,000. AID 652054, 2013; in the data active = max response below about -50%; also: % is scaled to controls: 0 for no effect and ±100 for the full control effect
#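 Cells expressing the human receptor were seeded at 1500 cells/well, incubated overnight at 37 degrees C in 5% CO2, then exposed to library compounds with dopamine controls for 90 minutes at 37 degrees C before luminescent detection.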
# D1 ag – Allosteric Agonists of the Human D1 Dopamine Receptor: qHTS; D(1A) dopamine receptor (Homo sapiens), P21728; HEK293 T-REx D1 cells, calcium flux, agonist mode; activation, % at 2 µM; hit rate 1% among 360,000; in the data active = activation above about 30%; also: 0% is about no effect
#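 Inducible HEK293 T-REx D1 cells, force-coupled to calcium signalling, were plated at 4000 cells/well with tetracycline and held overnight at 30 C. After no-wash calcium dye loading, compound-evoked calcium rise over 180 s flagged agonists.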
# The depositor's hits bear a star; ? = inconclusive; nt = not tested or not shown.
SMILES,D1 potentiator,DRD3 agonist,D1 antagonist,D3 antag,D1 ag
O=S(=O)(c1ccc(Oc2ccc(Br)cc2)cc1)N1CCOCC1,-6,-14,-32*,0,15
CCCCC(=O)OCC(=O)Nc1cccc(S(=O)(=O)NC2=NCCCCC2)c1,-5,1,-32*,-10,2
Cc1ccc(S(=O)(=O)N2CCCCC2CCNC(=O)C(=O)Nc2ccccc2F)cc1 (centres undefined),-6,-4,-4,2,2
COC(=O)[C@@]1(Cc2ccc(OC)cc2)[C@H]2c3cc(C(=O)N4CCCC4)n(Cc4ccsc4Br)c3C[C@H]2CN1C(=O)c1ccccc1,nt,-8,nt,0,nt
CC(C)c1ccc(N2C(=O)/C(=C/N(C)C)SC2=S)cc1,4,3,4,-13,99*
O=C(CSc1n[nH]c(=O)n1C1CC1)Nc1cc(Cl)ccc1Oc1ccccc1,-6,32*,1,-18,5
Cc1cccc(NC(=O)NCCN2CCN(c3ccccc3)CC2)c1C,-15,8,-2,-71*,2
NS(=O)(=O)c1ccc(NCc2c(F)cccc2Cl)cc1,-3,-1,-35*,-13,8
Cc1nn(CC(=O)N(C)C)c(C)c1S(=O)(=O)N1CCOCC1,0,1,27,12,2
COc1cccc(NC(=O)c2nnn(Cc3ccc(Br)cc3F)c2N)c1,4,-5,4,14,39*
CNCC(=O)N1CCN(c2ncc(C(F)(F)F)cc2Cl)CC1,-3,-8,-1,-9,9
Cc1ccc(NC(=S)NCCC(c2ccccc2)c2ccccc2)c(C)c1,0,-2,-10,-67*,4
COc1ccc(S(=O)(=O)N2CCCCC2)cc1NC(=O)c1[nH]c(C)c(C(C)=O)c1C,nt,-20,nt,-1,nt
COc1ccc(NC(=S)NC(NC(=O)c2cccc(C)c2)C(Cl)(Cl)Cl)c([N+](=O)[O-])c1 (centres undefined),3,-8,2,-82*,2
CCc1c(C)nc2cc(-c3ccc(OC)c(OC)c3)nn2c1NCC1CC1,-6,38*,-16,86,0
CC(C)CC1Nc2ncnc(N3CCOCC3)c2N(Cc2ccc(Cl)cc2)C1=O (centres undefined),nt,2,nt,-24,nt
O=C1C=C(c2c(O)ccc3ccccc23)c2ccccc2C1=O,nt,-9,nt,-62*,nt
Cc1c(O)c(=O)n(-c2ccccc2)n1C,7,-68,-25,-57*,1
Cc1noc(C)c1COc1ccccc1C(=O)NCCc1ccc(S(N)(=O)=O)cc1,-11,8,-34*,6,2
C=CCn1c(CCNC(=O)c2ccco2)nc2ccccc21,3,-27,6,-74*,1
COc1ccc(/C=C/c2nc(C#N)c(NCCc3ccccc3)o2)cc1OC,0,-15,-6,nt,0
O=C(c1ccc(CN2CCc3ccccc3C2)cc1)N1CCN(c2ccc(F)cc2)CC1,nt,-9,nt,-65*,nt
Cc1ccc(C(=O)/C=C/Nc2cccc([N+](=O)[O-])c2)o1,0,-1,5,-4,0
O=C1CN(C(=O)COc2ccc(Br)cc2Br)c2ccccc2N1,2,0,-9,11,2
COC(=O)c1ccccc1NC(=O)CN1CCc2ccccc2C1,-2,-4,4,-15,5
O=C1CSC(=NC2CCCCC2)N1,-1,1,12,-6,1
CC1(C(=O)NS(=O)(=O)c2cccc(Cl)c2)CCN1C(=O)CCc1ccccc1 (centres undefined),nt,-10,nt,?,nt
Cc1ccc(S(=O)(=O)N(C)c2ccc(OCC(=O)Nc3nc(-c4ccccc4)cs3)cc2)cc1,-7,1,-37*,4,7
COc1ccccc1/C=C/C=N/n1c(-c2ccccc2)n[nH]c1=S,-3,-11,10,-17,4
